PubChem BioAssay (NCATS)
Inconclusive results are not listed. Activity calls are given as the source filed them. Unless noted, calls come from the whole dose curve; as a rule, active = well fitted curve in the direction sought with a large enough effect; inconclusive = small, poorly fitted or top-dose-only effect, or another doubt; inactive = no such curve, though single readings can be large; an effect the other way counts as inactive or inconclusive.

How the values were obtained:
[1] = molecular target: Lysosomal acid glucosylceramidase (Homo sapiens) (UniProt P04062); assay: Glucocerebrosidase-p2 (AID 348; in the data active = potency below about 10 µM; note: potency is the fitted concentration of half-maximal effect); settings: purified GBA, blue fluorogenic substrate, 40 min
Sequence of Lysosomal acid glucosylceramidase (Homo sapiens) (P04062 whole entry, looked up): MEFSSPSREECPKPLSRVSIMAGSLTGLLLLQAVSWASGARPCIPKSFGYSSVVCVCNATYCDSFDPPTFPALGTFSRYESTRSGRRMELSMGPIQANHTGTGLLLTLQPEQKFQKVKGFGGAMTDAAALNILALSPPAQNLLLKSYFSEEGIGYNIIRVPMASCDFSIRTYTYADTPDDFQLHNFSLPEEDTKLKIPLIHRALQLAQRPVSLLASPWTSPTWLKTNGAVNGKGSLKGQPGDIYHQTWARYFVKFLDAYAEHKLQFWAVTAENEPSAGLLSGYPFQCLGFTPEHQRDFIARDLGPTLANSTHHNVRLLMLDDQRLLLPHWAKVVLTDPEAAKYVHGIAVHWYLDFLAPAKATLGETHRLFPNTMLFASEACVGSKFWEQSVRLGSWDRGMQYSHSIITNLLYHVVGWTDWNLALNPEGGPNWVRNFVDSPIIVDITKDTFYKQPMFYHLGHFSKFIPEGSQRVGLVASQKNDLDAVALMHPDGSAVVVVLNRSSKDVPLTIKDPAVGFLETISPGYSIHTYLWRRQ
Method in brief: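 Compounds titrated from 0.6 nM upwards against 0.2 nM enzyme in pH 5.9 citric acid/KH2PO4, taurocholate, tween-20; blue fluorogenic substrate 80 uM, 40 min room temperature, stopped and read Ex 365/Em 440 for AC50.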

[2] = AP1 Signaling Pathway (AID 357; active = well fitted curve in either direction with a large enough effect, not every such curve was filed as active;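 note: ME-180 reporter cells stimulated with EGF at its EC50 level; % is set by controls: 0 for no effect and ±100 for the full control effect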); settings: ME-180 AP-1-bla reporter, EGF-induced, beta-lactamase ratio, 5 h; at 7.69 µM (top of the series) unless noted
Method in brief: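 AP-1-bla ME-180 cells, Opti-MEM + 0.5% dialyzed FBS, plated overnight 37 °C. Cpd titration + EC50 EGF, 5 h 37 °C. CCF4 2.5 h RT; ex 405, em 460/530 ratio → %activity, AC50.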

[3] = molecular target: Cytochrome P450 1A2 (Homo sapiens) (UniProt P05177); assay: p450-cyp1a2 (AID 410; calls by dose curve; note: potency is the fitted concentration of half-maximal effect)
Sequence of Cytochrome P450 1A2 (Homo sapiens) (P05177 whole entry, looked up): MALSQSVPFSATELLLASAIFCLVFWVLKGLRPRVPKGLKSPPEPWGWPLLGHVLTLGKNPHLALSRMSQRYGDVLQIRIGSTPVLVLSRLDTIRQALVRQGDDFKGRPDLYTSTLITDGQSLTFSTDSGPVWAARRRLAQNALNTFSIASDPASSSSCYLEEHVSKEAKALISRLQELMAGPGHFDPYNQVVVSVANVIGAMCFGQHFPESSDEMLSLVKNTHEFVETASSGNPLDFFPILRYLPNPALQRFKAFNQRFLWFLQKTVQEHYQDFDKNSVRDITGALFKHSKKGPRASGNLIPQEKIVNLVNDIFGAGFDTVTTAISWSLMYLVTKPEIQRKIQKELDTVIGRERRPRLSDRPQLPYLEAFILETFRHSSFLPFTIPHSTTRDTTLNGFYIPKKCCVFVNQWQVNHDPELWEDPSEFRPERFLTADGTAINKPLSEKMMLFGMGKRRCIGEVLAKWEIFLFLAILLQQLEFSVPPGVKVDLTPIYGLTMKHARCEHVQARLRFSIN
Method in brief: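 Inhibition was calculated relative to 57 uM furafylline (full inhibition). The reaction used human CYP1A2 at 20nM with Luciferin-ME at its Km, 100uM, driven by an NADPH-regenerating system for 60 min at room temperature.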

[4] = NFAT Signaling Pathway (AID 444; active = well fitted curve in either direction with a large enough effect, not every such curve was filed as active;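 note: carbachol stimulus at about its EC50 of 1 µM final; % is set by controls: 0 for no effect and ±100 for the full control effect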); settings: Jurkat NFAT-bla M1, carbachol, beta-lactamase ratio, 5 h; at 7.69 µM (top of the series) unless noted
Method in brief: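 Read-out: CCF4 FRET ratio (460 nm/530 nm) after 1 h RT dye loading, used for %activity and AC50 from titration series. Cells: Jurkat NFAT-β-lactamase/M1 line, treated with compound plus 1 uM carbachol for 5 h, 37 °C.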

[5] = Stat Signaling Pathway (AID 446; active = well fitted curve in either direction with a large enough effect, not every such curve was filed as active;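 note: ME-180 cervical cancer cells given 40 pM IL-6 alongside compound; SIE-controlled beta-lactamase reporter measured as 460/530 nm FRET emission ratio; % is set by controls: 0 for no effect and ±100 for the full control effect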); settings: ME-180 (cervical carcinoma) SIE beta-lactamase reporter, IL-6 stimulated, 5 h; at 7.69 µM (top of the series) unless noted
Method in brief: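 IL-6/STAT signaling read in ME-180 cells via an SIE beta-lactamase reporter. Stimulus was 40 pM IL-6 (its AC50) for 5 hrs, so both activation and inhibition register.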

[6] = molecular target: Glucocorticoid receptor (Homo sapiens) (UniProt P04150); assay: GR-GFP Redistribution (AID 450;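 active = compounds whose dose series gives a full or clear partial fitted curve of increased nuclear translocation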; note: potency is the fitted concentration of half-maximal effect); settings: U2OS GR-GFP nuclear translocation, laser cytometry, 2 h
Sequence of Glucocorticoid receptor (Homo sapiens) (P04150 whole entry, looked up, the tested form may be a part): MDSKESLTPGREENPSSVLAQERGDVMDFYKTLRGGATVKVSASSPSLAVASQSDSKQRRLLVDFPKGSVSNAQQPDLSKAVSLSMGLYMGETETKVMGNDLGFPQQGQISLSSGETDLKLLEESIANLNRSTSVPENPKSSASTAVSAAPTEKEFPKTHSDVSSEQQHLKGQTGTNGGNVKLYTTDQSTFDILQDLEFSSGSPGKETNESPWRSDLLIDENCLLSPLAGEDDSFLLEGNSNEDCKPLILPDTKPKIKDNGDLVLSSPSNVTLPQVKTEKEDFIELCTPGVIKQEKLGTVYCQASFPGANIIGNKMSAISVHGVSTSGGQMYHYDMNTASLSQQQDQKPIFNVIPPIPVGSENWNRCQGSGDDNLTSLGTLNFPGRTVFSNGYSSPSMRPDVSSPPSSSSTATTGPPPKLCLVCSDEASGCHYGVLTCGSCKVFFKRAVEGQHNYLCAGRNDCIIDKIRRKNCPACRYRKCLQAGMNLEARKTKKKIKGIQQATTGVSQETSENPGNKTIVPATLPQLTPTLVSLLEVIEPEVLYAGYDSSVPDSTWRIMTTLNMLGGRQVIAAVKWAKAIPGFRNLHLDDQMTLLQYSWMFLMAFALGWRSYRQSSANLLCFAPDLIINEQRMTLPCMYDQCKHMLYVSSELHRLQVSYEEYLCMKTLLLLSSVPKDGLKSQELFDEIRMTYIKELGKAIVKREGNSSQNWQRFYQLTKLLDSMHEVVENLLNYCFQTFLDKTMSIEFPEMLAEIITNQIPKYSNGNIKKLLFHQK

[7] = molecular target: Glucocorticoid receptor (Homo sapiens) (UniProt P04150); assay: GR-EFC Redistribution (AID 451; calls by dose curve; note: potency is the fitted concentration of half-maximal effect); settings: CHO-K1 GR-EFC translocation, beta-gal luminescence, 2 h
Method in brief: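 Translocation of GR-ED fusion to nuclear EA restores b-gal, read by luminescence after 1 h room-temperature detection. Engineered CHO-K1 biosensor cells, 1,000/well, exposed 2 h at 37 C to titrations up to 46 uM final.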

[8] = molecular target: Mitogen-activated protein kinase 10 (Mus musculus) (UniProt Q61831); assay: JNK3 AlphaScreen Assay (AID 530; active = well fitted curve in either direction with a large enough effect, not every such curve was filed as active;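 note: kinase came from lysate of stimulated human HepG2 cells; signal reports phosphorylation of biotinylated GST-cJun 1-79 at Ser73 with 10 µM ATP; % is set by controls: 0 for no effect and ±100 for the full control effect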)
Method in brief: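 Room-temperature AlphaScreen kinase assay; pre-activated HepG2 lysate as JNK3 source, biotin-GST-cJun(1-79) substrate, 10 uM ATP, compound 15 min preincubation.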

[9] = molecular target: 3',5'-cyclic-AMP phosphodiesterase 4B (Homo sapiens) (UniProt Q07343); assay: qHTS Assay for Inhibitors of PDE-IV (AID 607; active = well fitted activation curve with a large enough effect in the main read-out, with a control signal flat, not every such curve was filed as active; note: % of control where 0% means no effect)
Sequence of 3',5'-cyclic-AMP phosphodiesterase 4B (Homo sapiens) (Q07343 whole entry, looked up): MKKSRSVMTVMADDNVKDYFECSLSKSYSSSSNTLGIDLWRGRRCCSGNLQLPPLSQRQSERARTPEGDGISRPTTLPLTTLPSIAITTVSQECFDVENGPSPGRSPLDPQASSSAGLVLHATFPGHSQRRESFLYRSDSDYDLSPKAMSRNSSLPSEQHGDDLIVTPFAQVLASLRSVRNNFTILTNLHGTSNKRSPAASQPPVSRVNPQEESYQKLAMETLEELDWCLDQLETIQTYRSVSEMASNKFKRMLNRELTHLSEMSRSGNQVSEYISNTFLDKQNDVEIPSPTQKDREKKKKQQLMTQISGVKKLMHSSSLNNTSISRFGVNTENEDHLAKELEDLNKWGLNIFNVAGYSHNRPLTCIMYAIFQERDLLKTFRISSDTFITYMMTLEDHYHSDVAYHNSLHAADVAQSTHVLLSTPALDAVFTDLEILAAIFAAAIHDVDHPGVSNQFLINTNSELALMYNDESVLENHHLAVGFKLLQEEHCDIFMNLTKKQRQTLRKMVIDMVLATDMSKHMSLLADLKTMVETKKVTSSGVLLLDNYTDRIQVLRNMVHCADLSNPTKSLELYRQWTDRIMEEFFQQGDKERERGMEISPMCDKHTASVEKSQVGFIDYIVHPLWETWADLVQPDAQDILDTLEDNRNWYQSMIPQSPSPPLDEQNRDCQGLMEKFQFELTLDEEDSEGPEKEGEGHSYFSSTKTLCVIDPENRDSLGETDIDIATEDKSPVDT
Method in brief: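 Live HEK293 cells with a modified cyclic nucleotide-gated (CNG) channel report intracellular cAMP via membrane-potential dye fluorescence (ex 535/em 590 nm). Endogenous PDE-IV was targeted. Compounds were tested at up to 22.9 uM final; RO 20-1724 100 uM served as control.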

[10] = qHTS Assay for Lipid Storage Modulators (AID 1519; calls by dose curve); settings: Drosophila S3 cells, BODIPY lipid droplet/cell ratio, laser cytometry, cells loaded with oleic acid; for activity change, negative = inhibition: at 57.5 µM (top of the series)
Method in brief: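 Cells seeded at 5,000 per well were treated with compounds over a concentration series and loaded with oleic acid (400 uM, as added). Lipid droplet fluorescence (488 nm excitation, 500-530 nm channel) was read by laser-scanning cytometry and normalized to 20 uM Triacsin C.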

[11] = molecular target: Dual specificity protein kinase CLK4 (Homo sapiens) (UniProt Q9HAZ1); assay: qHTS Assay for Inhibitors of CDC-like Kinase 4 (Kinase-Glo Assay) (AID 1770); note: % is set by controls: 0 for no effect and ±100 for the full control effect; nearly all actives have a fitted effect of over 65% in size
Sequence of Dual specificity protein kinase CLK4 (Homo sapiens) (Q9HAZ1 whole entry, looked up): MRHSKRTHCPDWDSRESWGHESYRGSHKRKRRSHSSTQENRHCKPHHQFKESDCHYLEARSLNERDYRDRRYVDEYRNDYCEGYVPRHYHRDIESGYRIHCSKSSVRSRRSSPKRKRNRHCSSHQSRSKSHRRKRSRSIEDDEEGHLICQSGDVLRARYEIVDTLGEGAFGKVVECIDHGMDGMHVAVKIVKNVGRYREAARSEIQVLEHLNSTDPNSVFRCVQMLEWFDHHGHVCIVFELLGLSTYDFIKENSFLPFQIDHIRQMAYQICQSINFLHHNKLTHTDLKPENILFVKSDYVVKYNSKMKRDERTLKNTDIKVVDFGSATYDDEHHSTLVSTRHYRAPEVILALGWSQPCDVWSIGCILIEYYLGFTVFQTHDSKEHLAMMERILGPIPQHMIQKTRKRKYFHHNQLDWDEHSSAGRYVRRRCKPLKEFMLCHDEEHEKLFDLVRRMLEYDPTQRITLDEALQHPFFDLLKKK
Method in brief: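 Recombinant human Clk4 (25 nM) phosphorylated RS repeat peptide (100 uM) with 1 uM ATP in Tris pH 7.5/MgCl2/EGTA/DTT/Triton buffer for 4.5 h at room temperature. Residual ATP was quantified by Kinase-Glo luciferase luminescence.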

[12] = molecular target: Dual specificity protein kinase CLK4 (Homo sapiens) (UniProt Q9HAZ1); assay: qHTS Assay for Inhibitors of CDC-like Kinase 4 (ADP-Glo Assay) (AID 1771); note: % is set by controls: 0 for no effect and ±100 for the full control effect; nearly all actives have a fitted effect of over 70% in size
Method in brief: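 Kinase reaction: Clk4 at 25 nM, RS repeat peptide substrate at 100 uM, ATP at 1 uM, 1 hr, room temperature. Product ADP detected as luciferase signal via ADP-Glo.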

[13] = molecular target: Dual specificity protein kinase CLK4 (Homo sapiens) (UniProt Q9HAZ1); assay: qHTS Assay for Inhibitors of CDC-like Kinase 4 (ADP-FP Assay) (AID 1795); note: % is set by controls: 0 for no effect and ±100 for the full control effect; nearly all actives have a fitted effect of over 60% in size
Method in brief: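 Recombinant human Clk4 (6.25 nM) phosphorylated RS repeat peptide (100 uM) with 1 uM ATP in Tris pH 7.5/MgCl2/EGTA/DTT/Triton buffer for one hour. ADP was quantified by Transcreener competitive fluorescence polarization against an ADP calibration curve.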

[14] = molecular target: Ubiquitin carboxyl-terminal hydrolase 1 (Homo sapiens) (UniProt O94782); assay: Inhibitors of USP1/UAF1: Pilot qHTS (AID 504865);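 note: rhodamine fluorescence freed from ubiquitin-rhodamine substrate followed over time; top concentration of the series differs between compounds; % is set by controls: 0 for no effect and ±100 for the full control effect; nearly all actives have a fitted effect of over 35% in size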
Sequence of Ubiquitin carboxyl-terminal hydrolase 1 (Homo sapiens) (O94782 whole entry, looked up): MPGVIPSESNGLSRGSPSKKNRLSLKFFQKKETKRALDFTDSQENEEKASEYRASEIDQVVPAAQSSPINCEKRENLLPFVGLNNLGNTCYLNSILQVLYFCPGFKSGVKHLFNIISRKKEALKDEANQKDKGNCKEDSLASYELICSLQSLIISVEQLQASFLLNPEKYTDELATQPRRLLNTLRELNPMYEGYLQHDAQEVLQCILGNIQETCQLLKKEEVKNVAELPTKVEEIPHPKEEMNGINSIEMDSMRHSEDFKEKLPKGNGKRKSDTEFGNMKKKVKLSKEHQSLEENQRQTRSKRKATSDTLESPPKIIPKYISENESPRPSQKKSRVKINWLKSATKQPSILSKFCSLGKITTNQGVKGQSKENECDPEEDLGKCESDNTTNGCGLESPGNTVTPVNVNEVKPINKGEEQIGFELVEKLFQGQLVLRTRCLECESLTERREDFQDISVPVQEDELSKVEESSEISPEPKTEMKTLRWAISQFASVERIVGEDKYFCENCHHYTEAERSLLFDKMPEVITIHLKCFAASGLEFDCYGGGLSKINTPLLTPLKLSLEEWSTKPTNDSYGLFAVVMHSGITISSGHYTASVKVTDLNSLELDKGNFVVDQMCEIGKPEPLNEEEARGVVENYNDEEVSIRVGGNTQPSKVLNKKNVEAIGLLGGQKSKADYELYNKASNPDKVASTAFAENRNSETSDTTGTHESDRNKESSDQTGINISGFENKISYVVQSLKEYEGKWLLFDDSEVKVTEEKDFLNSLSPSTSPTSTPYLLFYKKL
Method in brief: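 USP1/UAF1 complex (1nM) preincubated with compound 15 min at room temperature, then Ub-Rho substrate (150nM final) added. Fluorescence read kinetically at 480/540 nm, 6 reads every 60 seconds. Buffer: 50mM HEPES pH 7.8, 0.5mM EDTA, 0.1 mg/ml BSA, 1mM TCEP, 0.01% Tween-20.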

[15] = molecular target: Cytochrome P450 3A4 (Homo sapiens) (UniProt P08684); assay: qHTS Assay for Activators of Cytochrome P450 3A4 (AID 885); note: nearly all actives have a fitted effect of over 65% in size
Sequence of Cytochrome P450 3A4 (Homo sapiens) (P08684 whole entry, looked up): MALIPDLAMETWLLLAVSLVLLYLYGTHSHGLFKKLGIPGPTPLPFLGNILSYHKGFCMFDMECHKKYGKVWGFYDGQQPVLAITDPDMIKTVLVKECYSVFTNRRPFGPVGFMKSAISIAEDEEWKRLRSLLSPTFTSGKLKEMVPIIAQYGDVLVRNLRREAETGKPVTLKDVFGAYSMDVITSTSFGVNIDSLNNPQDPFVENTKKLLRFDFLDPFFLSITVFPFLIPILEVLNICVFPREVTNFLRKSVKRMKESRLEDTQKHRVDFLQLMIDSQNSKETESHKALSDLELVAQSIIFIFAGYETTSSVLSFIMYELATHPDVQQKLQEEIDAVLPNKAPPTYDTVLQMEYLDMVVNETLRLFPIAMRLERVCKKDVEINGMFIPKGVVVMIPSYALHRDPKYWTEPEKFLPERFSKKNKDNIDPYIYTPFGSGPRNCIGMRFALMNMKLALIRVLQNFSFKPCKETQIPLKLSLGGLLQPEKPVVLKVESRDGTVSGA
Method in brief: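 Quantitative HTS format: compounds preincubated with 20nM human CYP3A4 and Luciferin-PPXE substrate at KM, reaction started by NADPH regeneration, stopped after 60 min, luciferase luminescence read 20 min later.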

[16] = molecular target: Cytochrome P450 3A4 (Homo sapiens) (UniProt P08684); assay: qHTS Assay for Inhibitors and Substrates of Cytochrome P450 3A4 (AID 884); note: nearly all actives have a fitted effect of over 50% in size; note: potency is the fitted concentration of half-maximal effect
Method in brief: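 20 nM human CYP3A4 with 25 uM Luciferin-PPXE (at KM) in 200 mM KPO4, preincubated 10 min with compound; NADPH regeneration started a 60 min RT reaction. Luciferin detected by luminescence, normalized to 57 uM ketoconazole as full inhibition.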

[17] = Confirmation and Secondary Assay for Modulators of Hemoglobin Beta Chain Splicing at IVS2 654 locus (AID 910);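 note: HeLa cells stably carrying EGFP split by mutant beta-globin IVS2-654 intron; % of control where 0% means no effect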
Method in brief: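 Readout: per-well total peak green fluorescence (488 nm ex, 500–520 nm em) from objects 5–250 µm, reflecting correct splicing of an EGFP-654 reporter. Compounds were applied for 2 days at 37 °C to overnight-plated HeLa EGFP-654 cells; controls were DMSO and 500 nM IVS2-654 PNA.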

[18] = Confirmation and Secondary Assay for Modulators of Hemoglobin Beta Chain Splicing at IVS2 705 locus (AID 930);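 note: HeLa cells stably expressing the EGFP-705 splicing reporter; GFP fluorescence per well restored by corrected splicing of the IVS2-705 intron in EGFP; % of control where 0% means no effect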
Method in brief: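 HeLa cells stably carrying EGFP interrupted by mutant beta-globin intron 2 (IVS2-705) treated 2 days at 37C with compound; 500 nM antisense PNA as control. Correct splicing read as total peak GFP intensity per well by laser-scanning cytometry.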

[19] = molecular target: Rap guanine nucleotide exchange factor 3 (Homo sapiens) (UniProt O95398); assay: Confirmatory qHTS for agonist of cAMP-regulated guanine nucleotide exchange factor 3 (EPAC1) (AID 1645881);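 note: EPAC1 catalysed release of BODIPY-GDP from Rap1B seen as fluorescence loss; 100% = effect of cAMP agonist control; nearly all actives have a fitted effect of over 75% in size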
[20] = molecular target: Rap guanine nucleotide exchange factor 4 (Homo sapiens) (UniProt Q8WZA2); assay: Confirmatory qHTS for agonist of cAMP-regulated guanine nucleotide exchange factor 4 (EPAC2) (AID 1645884);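 note: nucleotide exchange releases bodipy-GDP from Rap1 and this lowers its fluorescence; % is set by controls: 0 for no effect and ±100 for the full control effect; nearly all actives have a fitted effect of over 65% in size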
[21] = measured here: cell count channel max response
[22] = measured here: lipid channel max response

COc1ccc(-c2nc3cnc(N4CCN(C)CC4)nc3n(C3CC3)c2=O)cc1
3.44%: max response [10, 22]
2.3%: max response [10, 21]
inactive: Potency [1] > 11.4 µM | activity change, negative = inhibition [2] -5.97% | activity change, negative = inhibition [4] -2.54% | activity, negative = inhibition [5] -7.93% | Potency [6] > 9.22 µM | Potency [7] > 46 µM | Potency [8] | Potency [9] | activity change, negative = inhibition [10] 2.69% | Potency [11] | Potency [12] | Potency [13] | Potency [14]
active: Potency [3] 20 µM

CN1CCN(c2ncncc2-c2ccc(N(C)C)cc2)CC1
inactive: Potency [1] > 11.4 µM | activity change, negative = inhibition [2] -1.37% | activity change, negative = inhibition [4] 6.42% | activity, negative = inhibition [5] 3.73% | Potency [6] > 46 µM | Potency [7] > 46 µM | Potency [8] | Potency [9] | Potency [15] | activity change, negative = inhibition [10] 2.46% | Potency [11] | Potency [12] | Potency [13] | Potency [14]
19.8%: max response [10, 21]
active: Potency [3] 12.6 µM
21.2%: max response [10, 22]

CN1CCN(c2ncc3nc(-c4ccc(F)cc4)c(=O)n(C4CC4)c3n2)CC1
4.22%: max response [10, 22]
7.24%: max response [10, 21]
inactive: Potency [1] > 11.4 µM | activity change, negative = inhibition [2] 9.67% | activity change, negative = inhibition [4] 24.4% | activity, negative = inhibition [5] 18.6% | Potency [6] > 9.22 µM | Potency [7] > 46 µM | Potency [8] | Potency [9] | Potency [16] | activity change, negative = inhibition [10] -0.731% | Potency [11] | Potency [12] | Potency [13] | Potency [14]
active: Potency [3] 12.6 µM

CCC(=O)OC1CCC2C3CCc4cc(O)ccc4C3CC[C@]12C (some centres undefined)
15.5%: max response [10, 22]
9.46%: max response [10, 21]
inactive: Potency [17] | outcome [18] | activity change, negative = inhibition [10] 3.26% | Potency [19] | Potency [20]

COc1ccc(CNc2ccnc(-c3ccccc3CN(C)C)n2)c(OC)c1
inactive: activity change, negative = inhibition [2] 5.22% | activity change, negative = inhibition [4] -25.3% | activity, negative = inhibition [5] 9.04% | Potency [6] > 46 µM | Potency [7] > 46 µM | Potency [8] | Potency [15] | activity change, negative = inhibition [10] 3.1% | Potency [11] | Potency [12] | Potency [13] | Potency [14]
active: Potency [3] 15.8 µM | Potency [16] 5.01 µM
26.9%: max response [10, 21]
28.6%: max response [10, 22]

N#CCCn1c(=O)c(-c2ccc(F)cc2)nc2cnc(OCc3ccccc3)nc21
0.762%: max response [10, 21]
-3.12%: max response [10, 22]
inactive: Potency [1] > 11.4 µM | activity change, negative = inhibition [4] -4.49% | activity, negative = inhibition [5] -20.1% | Potency [6] > 9.22 µM | Potency [7] > 46 µM | Potency [8] | Potency [9] | Potency [15] | activity change, negative = inhibition [10] -1.54% | Potency [11] | Potency [12] | Potency [13] | Potency [14]
active: Potency [3] 1.58 µM
